Records with an inconclusive call do not appear. A call without a number means that no potency is given here. Active and inactive are the calls of the source. Calls come from the whole dose curve; as a rule, active = well fitted cell-killing curve with a large enough effect in the repeat runs; inconclusive = weak or mixed curves, or effect the other way; inactive = flat fitted curve, though single readings scatter.
Test: qHTS assay to identify small molecule antagonists of the estrogen receptor alpha (ER-alpha) signaling pathway using the BG1 cell line in the presence of 0.1 nM 17-beta-estradiol - cell viability counter screen (AID 1259241); note: nearly all actives have a fitted effect of over 40% in size; note: potency is the fitted concentration of half-maximal effect
Conditions: VM7Luc4E2 (BG1) viability, CellTiter-Fluor protease, 22 h, 0.1 nM estradiol agonist added; series mostly up to 92.4 µM
In short: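 Viability in VM7Luc4E2 cells after 22 hr compound exposure under 0.1 nM 17beta-estradiol stimulation, by CellTiter-Fluor.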

Row | Structure (SMILES) | Potency | activity change, negative = cytotoxicity
1 | CC(CCc1ccc2c(c1)OCO2)NN (configuration not stated) | inactive | 
2 | CO[Si](C)(OC)OC | inactive | 
3 | CCC1(C)CC(=O)NC1=O (configuration not stated) | inactive | 
4 | CC(=O)CC(c1ccc([N+](=O)[O-])cc1)c1c(O)c2ccccc2oc1=O (configuration not stated) | inactive | 
5 | CSc1ccc(Oc2ccc(S(N)(=O)=O)cc2CN(C)C)cc1C | inactive | 
6 | COc1ccc([C@@H]2Sc3ccccc3NC(=O)[C@@H]2O)cc1 | inactive | 
7 | Nc1nc(Cl)nc2c1ncn2[C@@H]1O[C@H](CO)[C@@H](O)[C@@H]1F | inactive | 
8 | C=CC(C)(C)CC(=O)OC | inactive | 
9 | O=C(O)C(Cc1cc(I)c(O)c(I)c1)c1ccccc1 (configuration not stated) | inactive | 
10 | CC1=NN(c2ccc(C(=O)O)cc2)C(=O)C1 | inactive | 
11 | CN(C)C(=O)Nc1ccc(Oc2ccc(Cl)cc2)cc1 | inactive | 
12 | CNC(=S)NC | inactive | 
13 | CCCCC(=O)O[C@]1(C(=O)CO)CC[C@H]2[C@@H]3CCC4=CC(=O)CC[C@]4(C)[C@H]3[C@@H](O)C[C@@]21C | inactive | 
14 | C1COCO1 | inactive | 
15 | Cc1ccnc2ccccc12 | inactive | 
16 | CO[C@H]1O[C@H](CO)[C@@H](O)[C@H](O)[C@H]1O | inactive | 
17 | CC(=O)Oc1ccc(C(=C2CCCCC2)c2ccc(OC(C)=O)cc2)cc1 | inactive | 
18 | CCc1cccc(N(C)C(N)=Nc2cccc3ccccc23)c1 | inactive | 
19 | CCCCCCCC/C=C\CCCCCCCC(=O)OC | inactive | 

Row | Structure (SMILES) | Potency | activity change, negative = cytotoxicity
20 | ON(Cc1ccccc1)Cc1ccccc1 | inactive | 
21 | CCC(C)(C)C1CCC(O)CC1 (configuration not stated) | inactive | 
22 | c1cc[c]([Bi]([c]2ccccc2)[c]2ccccc2)cc1 | inactive | 
23 | CC(C)(C)C(=O)O | inactive | 
24 | NCC1CCCC(CN)C1 (configuration not stated) | inactive | 
25 | COc1cc2c(cc1OC)-c1cc(=Nc3c(C)cc(C)cc3C)n(C)c(=O)n1CC2 | inactive | 
26 | Cc1ccccc1N1C(=O)c2cc(S(N)(=O)=O)c(Cl)cc2NC1C (configuration not stated) | inactive | 
27 | C=CC(=C)CCCC(C)(C)OC(C)=O | inactive | 
28 | NC(=O)N(O)[C@@H]1COc2cc(OCc3ccccc3)ccc21 | inactive | 
29 | O=C(OCCOCCO)c1ccccc1Nc1cccc(C(F)(F)F)c1 | inactive | 
30 | CN1CCN(c2c(F)cc3c(=O)c(C(=O)O)cn4c3c2OCN4C)CC1 |  | 0.712% [at 19 µM] (inactive)
31 | OCC1CC=CCC1 (configuration not stated) | inactive | 
32 | CC(C)CCCCCOC(=O)CCCCC(=O)OCCCCCC(C)C | inactive | 
33 | CO[C@H]1C=CO[C@@]2(C)Oc3c(C)c(O)c4c(O)c(c5c(c4c3C2=O)=NC2(CCN(CC(C)C)CC2)N=5)NC(=O)/C(C)=C\C=C/[C@H](C)[C@H](O)[C@@H](C)[C@@H](O)[C@@H](C)[C@H](OC(C)=O)[C@@H]1C | 47.5 µM (active) | 
34 | CN1Cc2cc(C(=O)N3CCC(C4CCNCC4)CC3)ccc2N[C@@H](CC(=O)O)C1=O | inactive | 
35 | COC(=O)c1cc(Cl)ccc1NS(=O)(=O)C(F)(F)F | inactive | 
36 | CCOCCn1c(C2CCN(CCc3ccc(C(C)(C)C(=O)O)cc3)CC2)nc2ccccc21 | inactive | 
37 | CCc1c2c(nc3ccc(OC(=O)N4CCC(N5CCCCC5)CC4)cc13)-c1cc3c(c(=O)n1C2)COC(=O)[C@]3(O)CC | inactive | 
38 | CC1CC(=O)NN=C1c1ccc(NCC(C)(C)NCC(O)COc2cc(Cl)ccc2C#N)cc1 (configuration not stated) | inactive | 

Test: qHTS assay to identify small molecule antagonists of the androgen receptor (AR) signaling pathway using the MDA cell line in the presence of 0.5 nM R1881 - cell viability counter screen (AID 1259242); note: nearly all actives have a fitted effect of over 45% in size
Conditions: MDA-kb2 viability, CellTiter-Fluor protease fluorescence, 16 h; series mostly up to 92.4 µM
In short: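 Counter screen for cytotoxicity run in the same wells as the AR antagonist reporter screen: MDA-kb2 cells were treated 16 hr with test compounds and 0.5 nM R1881, then live-cell protease activity was measured by fluorescence.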

Row | Structure (SMILES) | Potency | viability change, negative = cytotoxic
39 | CC(CCc1ccc2c(c1)OCO2)NN (configuration not stated) | inactive | 
40 | CO[Si](C)(OC)OC | inactive | 
41 | CCC1(C)CC(=O)NC1=O (configuration not stated) | inactive | 
42 | CC(=O)CC(c1ccc([N+](=O)[O-])cc1)c1c(O)c2ccccc2oc1=O (configuration not stated) | inactive | 
43 | CSc1ccc(Oc2ccc(S(N)(=O)=O)cc2CN(C)C)cc1C | inactive | 
44 | COc1ccc([C@@H]2Sc3ccccc3NC(=O)[C@@H]2O)cc1 | inactive | 
45 | Nc1nc(Cl)nc2c1ncn2[C@@H]1O[C@H](CO)[C@@H](O)[C@@H]1F | inactive | 
46 | C=CC(C)(C)CC(=O)OC | inactive | 
47 | O=C(O)C(Cc1cc(I)c(O)c(I)c1)c1ccccc1 (configuration not stated) | inactive | 
48 | CO[C@@]12[C@H](COC(N)=O)C3=C(C(=O)C(C)=C(N)C3=O)N1C[C@@H]1N[C@@H]12 | inactive | 
49 | CC1=NN(c2ccc(C(=O)O)cc2)C(=O)C1 | inactive | 
50 | CN(C)C(=O)Nc1ccc(Oc2ccc(Cl)cc2)cc1 | inactive | 
51 | CNC(=S)NC | inactive | 
52 | CCCCC(=O)O[C@]1(C(=O)CO)CC[C@H]2[C@@H]3CCC4=CC(=O)CC[C@]4(C)[C@H]3[C@@H](O)C[C@@]21C | inactive | 
53 | C1COCO1 | inactive | 
54 | Cc1ccnc2ccccc12 | inactive | 
55 | CO[C@H]1O[C@H](CO)[C@@H](O)[C@H](O)[C@H]1O | inactive | 
56 | CC(=O)Oc1ccc(C(=C2CCCCC2)c2ccc(OC(C)=O)cc2)cc1 | inactive | 
57 | CCc1cccc(N(C)C(N)=Nc2cccc3ccccc23)c1 | inactive | 
58 | CCCCCCCC/C=C\CCCCCCCC(=O)OC | inactive | 

Row | Structure (SMILES) | Potency | viability change, negative = cytotoxic
59 | ON(Cc1ccccc1)Cc1ccccc1 | inactive | 
60 | CCC(C)(C)C1CCC(O)CC1 (configuration not stated) | inactive | 
61 | c1cc[c]([Bi]([c]2ccccc2)[c]2ccccc2)cc1 | inactive | 
62 | CC(C)(C)C(=O)O | inactive | 
63 | NCC1CCCC(CN)C1 (configuration not stated) | inactive | 
64 | Cc1occc1C(=O)Nc1ccc(C(=O)N2CCC(F)(F)/C(=C\C(=O)N3CCC(N4CCCCC4)CC3)c3ccccc32)cc1 | inactive | 
65 | COc1cc2c(cc1OC)-c1cc(=Nc3c(C)cc(C)cc3C)n(C)c(=O)n1CC2 | inactive | 
66 | Cc1ccccc1N1C(=O)c2cc(S(N)(=O)=O)c(Cl)cc2NC1C (configuration not stated) | inactive | 
67 | C=CC(=C)CCCC(C)(C)OC(C)=O | inactive | 
68 | NC(=O)N(O)[C@@H]1COc2cc(OCc3ccccc3)ccc21 | inactive | 
69 | O=C(OCCOCCO)c1ccccc1Nc1cccc(C(F)(F)F)c1 | inactive | 
70 | CN1CCN(c2c(F)cc3c(=O)c(C(=O)O)cn4c3c2OCN4C)CC1 |  | 0.172% [at 19 µM] (inactive)
71 | OCC1CC=CCC1 (configuration not stated) | inactive | 
72 | CC(C)CCCCCOC(=O)CCCCC(=O)OCCCCCC(C)C | inactive | 
73 | CN1Cc2cc(C(=O)N3CCC(C4CCNCC4)CC3)ccc2N[C@@H](CC(=O)O)C1=O | inactive | 
74 | COC(=O)c1cc(Cl)ccc1NS(=O)(=O)C(F)(F)F | inactive | 
75 | CCOCCn1c(C2CCN(CCc3ccc(C(C)(C)C(=O)O)cc3)CC2)nc2ccccc21 | inactive | 
76 | CCc1c2c(nc3ccc(OC(=O)N4CCC(N5CCCCC5)CC4)cc13)-c1cc3c(c(=O)n1C2)COC(=O)[C@]3(O)CC | inactive | 
77 | CC1CC(=O)NN=C1c1ccc(NCC(C)(C)NCC(O)COc2cc(Cl)ccc2C#N)cc1 (configuration not stated) | inactive | 

Source: PubChem BioAssay (Tox21)
